Drawing on PubChem BioAssay (EPA / NIEHS), this text covers outcome and AC50 for four compounds.

Each structure is given as a SMILES string. Results filed as inconclusive are left out. Calls of active or inactive are those of the source. How the source made its calls, unless noted: active means hit-call score of the fitted dose curve at least 0.9, where 1 is the maximum; inactive means score below 0.9.

Assay [1] in a line: CCTE_Deisenroth_DEVTOX-GLR_Endo_CellCount: Viability Assessment in CCTE's DevTox GLR-Endo Assay, Deisenroth Lab (AID 2284420). Here is the method: CCTE_Deisenroth_DEVTOX-GLR_Endo assay is a cell-based, multiplex-readout assay that uses RUES2-GLR, a human pluripotent cell line, with measurements taken at 48 hours after chemical dosing in a 384-well microplateCCTE_Deisenroth_DEVTOX-GLR_Endo_CellCount is 1 of 4 assay components calculated from the CCTE_Deisenroth_DEVTOX-GLR_Endo assay and it measures cell count. Using fluorescent nuclear staining, loss-of-signal activity can be used to understand changes in cell viability with fluorescent microscopy. It is designed to make measurements of nuclei counts as a surrogate for cell number, as detected with optical fluorescence microscopy by Perkin Elmer Harmony nuclei detection algorithm. To generalize the intended target to other relatable targets, this assay component is annotated to the cell cycle intended target family, where the subfamily is cytotoxicity.Data from the assay component CCTE_Deisenroth_DEVTOX-GLR_Endo_CellCount was analyzed as 1 assay endpoint. The endpoint the percent change in cell count relative to the 0.2% DMSO control in the CCTE_Deisenroth_DEVTOX-GLR_Endo assay. Furthermore, this assay endpoint can be referred to as a primary readout, because this assay has produced multiple assay endpoints where this one serves as a measure of cytotoxicity.
(§1) All assay protocols are aligned to the DevTox GLR-Endo assay workflow. Cells are seeded into 384-well microplates for 24 hours prior to initiating differentiation in defined media for a total duration of 48 hours. A total of two chemical exposures are administered in 24-hour intervals during the 48-hour differentiation period. At the assay termination point, cells are fixed and stained with a fluorescent dye demarcating the nucleus. High-content imaging is used to acquire brightfield and fluorescent channel images across 5 fields per well. Cell identification and mean biomarker fluorescence intensities are calculated with image analysis software to determine the total cell counts for viability assessment and the biomarker expression frequency for each lineage-dependent assay. A typical experimental design tests a 10-point concentration series (1 nM - 200 uM) for 28 compounds in single technical replicate. Assay plate controls include non-differentiated pluripotent cells (baseline control), lineage-specific differentiated cells (differentiation control), and DMSO solvent exposed differentiated cells (solvent control). Experiments typically comprise a minimum of four experimental replicates (n=4).

Assay [2] relates to SRY-box transcription factor 17 (SOX17) Protein Expression, Deisenroth Lab, SOX17 (gene 64321). The assay is described as follows: CCTE_Deisenroth_DEVTOX-GLR_Pluri_SOX17: CCTE's DevTox GLR-Pluri Assay Evaluation of SRY-box transcription factor 17 (SOX17) Protein Expression, Deisenroth Lab (AID 2284427; active means hit-call score of the fitted dose curve at least 0.9, where 1 is the maximum). How it is done:
CCTE_Deisenroth_DEVTOX-GLR_Pluri assay is a cell-based, multiplex-readout assay that uses RUES2-GLR, a human pluripotent cell line, with measurements taken at 48 hours after chemical dosing in a 384-well microplateCCTE_Deisenroth_DEVTOX-GLR_Pluri_SOX17 is 1 of 4 assay components calculated from the CCTE_Deisenroth_DEVTOX-GLR_Pluri assay and it measures an the percentage of cells in an endoderm state. Using a type of inducible fluorescent protein reporter, gain-of-signal activity can be used to understand changes in gene expression with fluorescent microscopy. The percentage of SOX17+ cells are determined by calculating the number of SOX17+ cells divided by the cell count. To generalize the intended target to other relatable targets, this assay component is annotated to the transcription factor intended target family, where the subfamily is SRY-related HMG-box.Data from the assay component CCTE_Deisenroth_DEVTOX-GLR_Pluri_SOX17 was analyzed as 1 assay endpoint. The endpoint is the percent SOX17+ cell population minus the 0.2% DMSO control in the CCTE_Deisenroth_DEVTOX-GLR_Pluri assay. This assay endpoint can be referred to as a secondary readout since this assay has produced multiple assay endpoints where this one serves as a measure of endoderm differentiation.
as §1, with “A typical experimental design tests a 10-point concentration series (1 nM - 200 uM) for 28 compounds in single technical replicate. Assay plate controls include non-differentiated pluripotent cells (baseline control), lineage-specific differentiated cells (differentiation control), and DMSO solvent exposed differentiated cells (solvent control). Experiments typically comprise a minimum of four experimental replicates (n=4).” left out

Assay [3] has as its system SRY-box transcription factor 2 (SOX2) Protein Expression, Deisenroth Lab, SOX2 (gene 6657). Kind of assay: CCTE_Deisenroth_DEVTOX-GLR_Pluri_SOX2: CCTE's DevTox GLR-Pluri Assay Evaluation of SRY-box transcription factor 2 (SOX2) Protein Expression, Deisenroth Lab (AID 2284428). Here is the method: CCTE_Deisenroth_DEVTOX-GLR_Pluri assay is a cell-based, multiplex-readout assay that uses RUES2-GLR, a human pluripotent cell line, with measurements taken at 48 hours after chemical dosing in a 384-well microplateCCTE_Deisenroth_DEVTOX-GLR_Pluri_SOX2 is 1 of 4 assay components calculated from the CCTE_Deisenroth_DEVTOX-GLR_Pluri assay and it measures an the percentage of cells in an pluripotent state. Using a type of inducible fluorescent protein reporter, gain-of-signal activity can be used to understand changes in gene expression with fluorescent microscopy. The percentage of SOX2+ cells are determined by calculating the number of SOX2+ cells divided by the cell count. To generalize the intended target to other relatable targets, this assay component is annotated to the transcription factor intended target family, where the subfamily is SRY-related HMG-box.Data from the assay component CCTE_Deisenroth_DEVTOX-GLR_Pluri_SOX2 was analyzed as 1 assay endpoint. The endpoint is the percent change in the SOX2+ cell population relative to the 0.2% DMSO control in the CCTE_Deisenroth_DEVTOX-GLR_Pluri assay. Furthermore, this assay endpoint can be referred to as a primary readout, because this assay has produced multiple assay endpoints where this one serves as a measure of […].
as §1

The test system of assay [4] is Brachyury (BRA) Protein Expression, Deisenroth Lab, TBXT (gene 6862). Kind of assay: CCTE_Deisenroth_DEVTOX-GLR_Pluri_BRA: CCTE's DevTox GLR-Pluri Assay Evaluation of Brachyury (BRA) Protein Expression, Deisenroth Lab (AID 2284429; active means hit-call score of the fitted dose curve at least 0.9, where 1 is the maximum). In outline: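 RUES2-GLR reporter line; 48 h mesoderm differentiation; two exposures, 24 h apart; 1 nM - 200 uM, 10 points; nuclear stain, high-content imaging, 5 fields/well; endpoint = %BRA+ cells of total count minus 0.2% DMSO; n=4.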

Assay [5] in a line: CCTE_Deisenroth_DEVTOX-GLR_Pluri_CellCount: Viability Assessment in CCTE's DevTox GLR-Pluri Assay Evaluation of Total Cell Counts, Deisenroth Lab (AID 2284430). In outline: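 Cytotoxicity readout: fluorescent nuclei counts by high-content imaging, expressed as percent change relative to 0.2% DMSO. Human RUES2-GLR pluripotent line differentiated 48 h, dosed twice at 24-h intervals across 1 nM - 200 uM (10 points).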

As to `CC(=O)CC(c1ccccc1)c1c(O)c2ccccc2oc1=O` (centres undefined), the result in assay [1], in assay [2], in assay [3], in assay [4] and in assay [5] was inactive.
As for `Cc1cn([C@H]2C=C[C@@H](CO)O2)c(=O)[nH]c1=O`, the compound was called inactive in assay [1], in assay [2], in assay [3], in assay [4] and in assay [5].
As for `O=C(O)c1cccnc1`, the result in assay [1], in assay [2], in assay [3], in assay [4] and in assay [5] was inactive.
As for `O=C1NC(=O)C(c2ccccc2)(c2ccccc2)N1`, the compound was called inactive in assay [1]. Further, the results for the AC50 in assay [3], in assay [4] and in assay [5] were 150 µM (active), 152 µM (active) and 100 µM (active), respectively.
